From PubChem BioAssay AID2156 (Johns Hopkins Ion Channel Center, 2009)
Among all 310,000 compounds or so, about 3,400 (1.1%) were called active. Many of the other results were omitted from the sample, so actives are more common in it than they were. Values without a mark were called inactive.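 Rule for the calls: active = fluorescence ratio B-score at most minus 3 library SDs, with starting brightness B-score within 2 library SDs (cut at about -5.5 in these data); inactive = the rest, inconclusive results apart.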

The compounds below were run against Potassium voltage-gated channel subfamily KQT member 2 (Rattus norvegicus) (UniProt O88943) (assay: rat KCNQ2 potassium channel inhibitors, primary screen, cell-based, CHO-K1, FluxOR thallium flux, B-score (AID 2156)). Conditions: 20 min, at 10 µM; hits give low values.
Chain of Potassium voltage-gated channel subfamily KQT member 2 (Rattus norvegicus) (O88943 whole entry, looked up): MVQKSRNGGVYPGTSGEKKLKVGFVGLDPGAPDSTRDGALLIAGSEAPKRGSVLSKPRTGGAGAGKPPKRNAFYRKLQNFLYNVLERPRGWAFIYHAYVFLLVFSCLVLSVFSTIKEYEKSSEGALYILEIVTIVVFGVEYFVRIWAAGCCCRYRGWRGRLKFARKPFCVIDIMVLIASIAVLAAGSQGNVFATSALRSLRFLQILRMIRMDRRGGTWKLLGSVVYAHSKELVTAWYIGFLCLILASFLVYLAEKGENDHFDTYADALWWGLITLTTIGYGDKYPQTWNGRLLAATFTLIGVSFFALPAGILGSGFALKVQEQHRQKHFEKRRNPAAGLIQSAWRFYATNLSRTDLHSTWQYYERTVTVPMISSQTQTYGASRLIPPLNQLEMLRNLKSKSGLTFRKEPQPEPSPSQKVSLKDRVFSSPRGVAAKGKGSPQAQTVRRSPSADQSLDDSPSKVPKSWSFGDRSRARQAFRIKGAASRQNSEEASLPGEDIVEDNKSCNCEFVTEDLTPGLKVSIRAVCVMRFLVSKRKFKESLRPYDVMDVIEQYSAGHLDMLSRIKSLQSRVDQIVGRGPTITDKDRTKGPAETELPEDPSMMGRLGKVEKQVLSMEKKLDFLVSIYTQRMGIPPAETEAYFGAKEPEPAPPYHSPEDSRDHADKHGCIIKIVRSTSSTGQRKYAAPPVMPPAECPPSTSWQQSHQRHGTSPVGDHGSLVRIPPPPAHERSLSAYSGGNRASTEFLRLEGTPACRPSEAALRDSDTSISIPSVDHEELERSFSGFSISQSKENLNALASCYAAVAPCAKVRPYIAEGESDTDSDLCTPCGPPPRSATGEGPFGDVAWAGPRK

| SMILES | B-score |
| --- | --- |
| CN1CCN(C(=O)C2=C[C@H](c3ccc4c(c3)OCO4)C[C@H](OCc3ccc(CO)cc3)O2)CC1 | -0.01 |
| CSCc1cc(N2CCOCC2)nc(SCc2ccc(Cl)cc2Cl)n1 | -0.52 |
| CCc1noc(C)c1C(=O)Nc1nc(-c2ccccc2)cs1 | -0.22 |
| Cc1cc(C)c(S(=O)(=O)N2CCCC2CNC(=O)c2ccc3c(c2)OCO3)c(C)c1 (configuration not stated) | -3.59 |
| COc1ccccc1CNC(=O)CSc1nc(=O)n(Cc2ccncc2)c2c1CCC2 | -0.12 |
| COc1ccc(Cl)cc1NC(=O)CCN1CCOCC1 | -1.02 |
| Cc1ccc(-c2nnc(C)c(N3CC(C)OC(C)C3)n2)cc1 (configuration not stated) | -0.19 |
| CCOC(=O)c1c(C)[nH]c(C(=O)OCC(=O)c2ccc(OC)cc2OC)c1C | -0.07 |
| CCCNC(=O)c1ccc(N2CCC3(CC2)CC(c2cccc(Br)c2)=NO3)c(NC(=O)c2ccco2)c1 | -0.15 |
| Cc1ccc(C)c(-n2cc(CN3CCN(C(=O)c4ncn[nH]4)CC3)c(-c3ccccc3)n2)c1 | -1.41 |
| Cc1ncc(CO)c(/C=N/NC(=O)c2cccc(S(=O)(=O)N3CCCC3)c2)c1O | -2.49 |
| Cc1cc(Cl)c2oc(C(=O)N3CCC(O)(c4ccccc4)CC3)c(C)c2c1 | -2.12 |
| CCOC(=O)CSc1nc2c(c(=O)n(C)c(=O)n2C)n1Cc1ccccc1F | inactive |
| C=CS(=O)c1sc(Cl)c(N2CCOCC2)c1[N+](=O)[O-] (configuration not stated) | -15.5 (active) |
| CSc1ccc(S(=O)(=O)NCC(=O)OCC(=O)NC2(C#N)CCCCC2)cc1[N+](=O)[O-] | inactive |
| CN(C(=O)CN1C(=O)NC(C)(CCc2ccccc2)C1=O)c1ccccc1 (configuration not stated) | inactive |
| Cc1c(NC(=O)C(C)OC(=O)c2c3c(nc4ccccc24)CCC(C)C3)c(=O)n(-c2ccccc2)n1C (configuration not stated) | inactive |
| Cc1cccc(OCC(=O)NCCCNC(=O)c2ccccn2)c1 | -0.01 |
| CCOc1cc(-c2nc3cc(C)ccn3c2NCC2CCCO2)ccc1O (configuration not stated) | -5.56 (active) |

| SMILES | B-score |
| --- | --- |
| O=C(O)c1ccccc1C(=O)Nc1ccccc1[N+](=O)[O-] | -1 |
| CN(C1CCS(=O)(=O)C1)S(=O)(=O)c1ccc2ccccc2c1 (configuration not stated) | -0.6 |
| Cc1ccc(S(=O)(=O)Oc2ccc(/C=N/NC(=O)c3ccncc3)cc2)cc1 | -0.5 |
| CC(=O)Nc1cccc(OCC(=O)/C=C2\N(C)c3ccccc3C2(C)C)c1 | -6.18 (active) |
| Brc1cnc2ccccc2c1N1CCCCC1 | inactive |
| COc1cccc(-c2nc(S(=O)(=O)c3ccccc3)c(N3CCOCC3)o2)c1 | inactive |
| CCOc1ccc(C(C)=O)cc1COC(=O)CNC(=O)c1cccs1 | inactive |
| CC(=O)N1N=C(c2ccncc2)OC1(Cc1ccccc1)Cc1ccccc1 | -7.53 (active) |
| O=C(c1ccccc1)c1cc(-c2ccccn2)c(N2CCOCC2)s1 | -0.1 |
| CCOc1ccc(S(=O)(=O)NCCC(=O)NCC(C)(C)N2CCOCC2)cc1 | inactive |
| COc1cccc(CNc2nc3nc4c(c(=O)n3[nH]2)CCC4)c1 | inactive |
| CCN(CC)c1ccc(NC(=O)c2ccc(=O)[nH]c2)cc1S(=O)(=O)Nc1ccc(OC)cc1 | -0.01 |
| CCOc1cc(N2CCOCC2)c(OCC)cc1NC(=O)c1ccc(C)s1 | -6.48 (active) |
| CCOc1ccc(C(CC(=O)O)NC(=O)COc2ccccc2)cc1 (configuration not stated) | -5.97 (active) |
| Nc1cccnc1Sc1ccccc1 | inactive |
| CCCCn1c(N)c(N(CC(C)C)C(=O)C2CSC3(C)CCC(=O)N23)c(=O)[nH]c1=O (configuration not stated) | -1.75 |
| Cc1cc(NC(=O)CSC2=NS(=O)(=O)c3cc(Cl)ccc3N2)no1 | -0.31 |
| CC(NC(=S)NNS(=O)(=O)c1ccc(C(C)(C)C)cc1)c1ccccc1 (configuration not stated) | -10.4 (active) |
| CC(OC(=O)CCCc1c[nH]c2ccccc12)C(=O)Nc1ccc(S(N)(=O)=O)cc1 (configuration not stated) | -1.39 |

| SMILES | B-score |
| --- | --- |
| COc1ccc(-c2nnc(SCC(=O)Nc3cccnc3Cl)n2C)cc1 | inactive |
| C=CCNC(=O)CSc1nc2scc(-c3ccco3)c2c(=O)n1CC=C | -1 |
| CCCCN(C)CCCNC(=O)c1cc(-c2cccs2)nc2ccccc12 | inactive |
| CN(CC(=O)Nc1cccc(F)c1)C(=O)C1=COCCO1 | -0.61 |
| CCC1(c2ccccc2)NC(=O)N(CC(=O)c2ccc3c(c2)OCO3)C1=O (configuration not stated) | inactive |
| COc1cccc(CC(=O)Nc2nc(-c3ccc(OC)c(OC)c3)cs2)c1 | inactive |
| Cc1ccc(S(=O)(=O)NCCC(=O)OCC(=O)N(C)c2ccccc2)cc1 | inactive |
| CCOC(=O)N1CCC(N(CCOC)C(=O)Nc2ccc(C)c(C)c2)CC1 | -7.75 (active) |
| CCOC(=O)c1c(NC(=O)CSc2cn(CC)c3ccccc23)sc2c1CCC2 | -7.2 (active) |
| COc1ccccc1NC(=O)CSc1nnc(-c2ccoc2C)n1CCc1ccccc1 | -8.21 (active) |
| CC(C)CN(C(=O)COC(=O)c1ccc2ccccc2c1)c1c(N)n(Cc2ccccc2)c(=O)[nH]c1=O | inactive |
| Cc1ccc(C)c(OCCC(=O)Nc2cccc(S(=O)(=O)N3CCCC3)c2)c1 | inactive |
| Cc1cc2oc3ccc(NCCC4CCCN4C)cc3c(=O)c2cc1C (configuration not stated) | -6.02 (active) |
| O=C(Nc1ccccc1N1CCOCC1)c1csc2c1CCCC2 | -4.47 |
| Cc1ccccc1N1CCN(CC(=O)NCc2ccc(Cl)cc2)CC1 | -8.15 (active) |
| FC(F)(F)c1ccc2c3n(nc2c1)CCN=C3c1ccc(Cl)cc1 | inactive |
| OC(COc1cccc2ccccc12)CN1CCN(c2ccccn2)CC1 (configuration not stated) | inactive |
| CCOC(=O)CC1(NC(=O)c2cc(COc3cncc(Cl)c3)on2)CCCCC1 | -1.68 |
| Cc1cc(NC(=O)C(C)N2C(=O)c3ccccc3S2(=O)=O)no1 (configuration not stated) | -0.8 |
